Reference: PubChem BioAssay AID1159580 (chemical genetic matrix, 2015)
The campaign covered roughly 5,500 compounds. About 2,000 (36%) were called active. Roughly 18% stayed inconclusive and do not appear here. Cut-off read from the data, not from the text of the source: active = normalized growth mostly below about 0.91 (no sharp cut-off); inconclusive = no clear call, values can overlap the other calls; inactive = mostly above about 0.92. This is one part of the list.

Experiment: chemical genetic growth profiling, strain panel (AID 1159580);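 note: tested at 20 µM; growth read once vehicle control cultures reached saturation at 30 °C; 1 = growth at the plate median or of vehicle wells; lower values mean less growth of the strain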
Conditions: growth OD
[1] = S. cerevisiae deletion strains, locus YHR030C, strain SLT2, stronger effect = lower value
[2] = S. cerevisiae deletion strains, locus YHR079C, strain IRE1, stronger effect = lower value
[3] = S. cerevisiae deletion strains, locus YJL095W, strain BCK1, stronger effect = lower value
[4] = S. cerevisiae deletion strains, locus YJR066W, strain TOR1, stronger effect = lower value
[5] = S. cerevisiae deletion strains, locus YLR113W, strain HOG1, stronger effect = lower value
[6] = S. cerevisiae deletion strains, locus YNL183C, strain NPR1, stronger effect = lower value
[7] = S. cerevisiae deletion strains, locus YOR231W, strain MKK1, stronger effect = lower value
[8] = S. cerevisiae deletion strains, locus YPL256C, strain CLN2, stronger effect = lower value
[9] = S. cerevisiae deletion strains, locus YDL101C, strain DUN1, stronger effect = lower value

Measured: normalized growth

CC(=O)N[C@@H]1[C@@H](O)[C@H](O)[C@@H](CO)O[C@H]1O
inactive: [1] 0.993 | [2] 0.975 | [3] 0.995 | [4] 0.917 | [5] 0.993 | [6] 0.898 | [7] 0.99 | [8] 0.967

COc1ccc(/C(C#N)=C2C=C/C(=N/O)C(Cl)=C\2)cc1
inactive: S. cerevisiae deletion strains, locus YAR019C, strain CDC15, stronger effect = lower value 0.972 | S. cerevisiae deletion strains, locus YBL105C, strain PKC1, stronger effect = lower value 0.975 | S. cerevisiae deletion strains, locus YBR135W, strain CKS1, stronger effect = lower value 0.959 | S. cerevisiae deletion strains, locus YBR136W, strain MEC1, stronger effect = lower value 0.954 | S. cerevisiae deletion strains, locus YBR160W, strain CDC28, stronger effect = lower value 0.976 | S. cerevisiae deletion strains, locus YDL017W, strain CDC7, stronger effect = lower value 0.984 | S. cerevisiae deletion strains, locus YDL028C, strain MPS1, stronger effect = lower value 0.976 | [9] 0.971 | S. cerevisiae deletion strains, locus YDL108W, strain KIN28, stronger effect = lower value 0.969 | S. cerevisiae deletion strains, locus YDL132W, strain cdc53, stronger effect = lower value 0.948 | S. cerevisiae deletion strains, locus YDL214C, strain PRR2, stronger effect = lower value 0.918 | S. cerevisiae deletion strains, locus YDR052C, strain DBF4, stronger effect = lower value 0.966 | S. cerevisiae deletion strains, locus YDR054C, strain cdc34, stronger effect = lower value 0.958 | S. cerevisiae deletion strains, locus YDR226W, strain ADK1, stronger effect = lower value 0.955 | S. cerevisiae deletion strains, locus YDR477W, strain SNF1, stronger effect = lower value 0.898 | S. cerevisiae deletion strains, locus YER123W, strain YCK3, stronger effect = lower value 0.898 | S. cerevisiae deletion strains, locus YER133W, strain GLC7, stronger effect = lower value 0.906 | S. cerevisiae deletion strains, locus YFL009W, strain cdc4, stronger effect = lower value 0.962 | S. cerevisiae deletion strains, locus YFL029C, strain CAK1, stronger effect = lower value 0.965 | S. cerevisiae deletion strains, locus YFR003C, strain YPI1, stronger effect = lower value 0.97 | S. cerevisiae deletion strains, locus YFR019W, strain FAB1, stronger effect = lower value 0.949 | S. cerevisiae deletion strains, locus YFR028C, strain CDC14, stronger effect = lower value 0.948 | S. cerevisiae deletion strains, locus YGR040W, strain KSS1, stronger effect = lower value 0.864 | S. cerevisiae deletion strains, locus YGR052W, strain FMP48, stronger effect = lower value 0.925 | S. cerevisiae deletion strains, locus YGR092W, strain DBF2, stronger effect = lower value 0.822 | [1] 0.879 | [2] 0.996 | S. cerevisiae deletion strains, locus YHR082C, strain KSP1, stronger effect = lower value 0.937 | S. cerevisiae deletion strains, locus YHR205W, strain SCH9, stronger effect = lower value 0.775 | S. cerevisiae deletion strains, locus YIL147C, strain SLN1, stronger effect = lower value 0.968 | [3] 0.842 | S. cerevisiae deletion strains, locus YJL128C, strain PBS2, stronger effect = lower value 0.942 | S. cerevisiae deletion strains, locus YJL157C, strain FAR1, stronger effect = lower value 0.926 | S. cerevisiae deletion strains, locus YJR016C, strain ILV3, stronger effect = lower value 0.954 | S. cerevisiae deletion strains, locus YJR066W, strain TOR1 (second series), stronger effect = lower value 0.85 | [4] 0.887 | S. cerevisiae deletion strains, locus YKL048C, strain ELM1, stronger effect = lower value 0.929 | S. cerevisiae deletion strains, locus YKL067W, strain YNK1, stronger effect = lower value 0.932 | S. cerevisiae deletion strains, locus YKL101W, strain HSL1, stronger effect = lower value 0.893 | S. cerevisiae deletion strains, locus YKL193C, strain SDS22, stronger effect = lower value 0.964 | S. cerevisiae deletion strains, locus YKL203C, strain TOR2, stronger effect = lower value 0.866 | S. cerevisiae deletion strains, locus YLR133W, strain CKI1, stronger effect = lower value 0.913 | S. cerevisiae deletion strains, locus YLR403W, strain SFP1, stronger effect = lower value 0.866 | S. cerevisiae deletion strains, locus YML070W, strain DAK1, stronger effect = lower value 0.915 | S. cerevisiae deletion strains, locus YMR001C, strain CDC5, stronger effect = lower value 0.959 | S. cerevisiae deletion strains, locus YMR205C, strain PFK2 (second series), stronger effect = lower value 0.941 | S. cerevisiae deletion strains, locus YMR277W, strain FCP1, stronger effect = lower value 0.967 | S. cerevisiae deletion strains, locus YNL006W, strain LST8, stronger effect = lower value 0.985 | S. cerevisiae deletion strains, locus YNL020C, strain ARK1, stronger effect = lower value 0.922 | S. cerevisiae deletion strains, locus YNL161W, strain CBK1, stronger effect = lower value 0.973 | [6] 0.862 | S. cerevisiae deletion strains, locus YNL207W, strain RIO2, stronger effect = lower value 0.961 | S. cerevisiae deletion strains, locus YNL222W, strain SSU72, stronger effect = lower value 0.971 | S. cerevisiae deletion strains, locus YNL307C, strain MCK1 (second series), stronger effect = lower value 0.874 | S. cerevisiae deletion strains, locus YOL078W, strain AVO1, stronger effect = lower value 0.958 | S. cerevisiae deletion strains, locus YOL136C, strain PFK27, stronger effect = lower value 0.894 | S. cerevisiae deletion strains, locus YOR061W, strain CKA2, stronger effect = lower value 0.903 | S. cerevisiae deletion strains, locus YOR119C, strain RIO1, stronger effect = lower value 0.87 | [7] 0.905 | S. cerevisiae deletion strains, locus YOR329C, strain SCD5, stronger effect = lower value 0.985 | S. cerevisiae deletion strains, locus YPL031C, strain PHO85, stronger effect = lower value 0.854 | S. cerevisiae deletion strains, locus YPL153C, strain RAD53, stronger effect = lower value 0.899 | S. cerevisiae deletion strains, locus YPL204W, strain HRR25, stronger effect = lower value 0.864 | S. cerevisiae deletion strains, locus YPL209C, strain IPL1, stronger effect = lower value 0.977 | [8] 0.967 | S. cerevisiae deletion strains, locus YPR025C, strain CCL1, stronger effect = lower value 0.977 | S. cerevisiae deletion strains, locus YPR106W, strain ISR1, stronger effect = lower value 0.96 | S. cerevisiae deletion strains, locus YPR111W, strain DBF20, stronger effect = lower value 0.942 | S. cerevisiae deletion strains, strain NNK1, stronger effect = lower value 0.979 | S. cerevisiae deletion strains, strain TSCII, stronger effect = lower value 0.959
active: [5] 0.851

Cc1ccc(S(=O)(=O)/C(C#N)=N\O)cc1
inactive: S. cerevisiae deletion strains, locus YAL013W, strain DEP1, stronger effect = lower value 0.989 | S. cerevisiae deletion strains, locus YBR229C, strain ROT2, stronger effect = lower value 0.999 | S. cerevisiae deletion strains, locus YCL061C, strain MRC1, stronger effect = lower value 1.01 | [9] 1.01 | S. cerevisiae deletion strains, locus YDR150W, strain NUM1, stronger effect = lower value 1.02 | S. cerevisiae deletion strains, locus YEL061C, strain CIN8, stronger effect = lower value 0.985 | S. cerevisiae deletion strains, locus YGR078C, strain PAC10, stronger effect = lower value 0.997 | S. cerevisiae deletion strains, locus YGR229C, strain SMI1, stronger effect = lower value 0.988 | [1] 0.948 | S. cerevisiae deletion strains, locus YHR087W, strain rtc3, stronger effect = lower value 0.979 | S. cerevisiae deletion strains, locus YJL187C, strain SWE1, stronger effect = lower value 0.987 | S. cerevisiae deletion strains, locus YJR043C, strain POL32, stronger effect = lower value 0.977 | S. cerevisiae deletion strains, locus YJR075W, strain HOC1, stronger effect = lower value 1.03 | S. cerevisiae deletion strains, locus YLR039C, strain RIC1, stronger effect = lower value 0.98 | S. cerevisiae deletion strains, locus YLR058C, strain SHM2 (second series), stronger effect = lower value 0.997 | S. cerevisiae deletion strains, locus YLR085C, strain ARP6, stronger effect = lower value 1.04 | S. cerevisiae deletion strains, locus YLR262C, strain YPT6, stronger effect = lower value 0.984 | S. cerevisiae deletion strains, locus YML094W, strain GIM5, stronger effect = lower value 1.02 | S. cerevisiae deletion strains, locus YMR219W, strain ESC1, stronger effect = lower value 1 | S. cerevisiae deletion strains, locus YMR263W, strain SAP30, stronger effect = lower value 0.932 | S. cerevisiae deletion strains, locus YMR307W, strain GAS1, stronger effect = lower value 1.12 | S. cerevisiae deletion strains, locus YNL153C, strain GIM3, stronger effect = lower value 0.989 | S. cerevisiae deletion strains, locus YNL298W, strain CLA4 (second series), stronger effect = lower value 0.977 | S. cerevisiae deletion strains, locus YNL322C, strain KRE1, stronger effect = lower value 0.993 | S. cerevisiae deletion strains, locus YNR030W, strain Alg12, stronger effect = lower value 0.998 | S. cerevisiae deletion strains, locus YPL055C, strain LGE1, stronger effect = lower value 1.11 | S. cerevisiae deletion strains, locus YPL241C, strain CIN2, stronger effect = lower value 1.02 | S. cerevisiae deletion strains, locus YPR135W, strain CTF4, stronger effect = lower value 0.906 | S. cerevisiae strains, strain wild type, stronger effect = lower value 0.971
